Experimental data published in PubChem BioAssay AID686978 (National Center for Advancing Translational Sciences (NCATS), 2013).
The whole screen tested about 420,000 compounds, of which about 64,000 (15%) were called active. Inconclusive results (about 27%) are left out. Calls come from the whole dose curve; as a rule, active = well fitted inhibition curve with a large enough effect; inconclusive = small, poorly fitted or top-dose-only effect; inactive = flat fitted curve, though single readings scatter. Only a sample is shown. Entries that show only a call come without a potency.

experiment: qHTS for Inhibitors of human tyrosyl-DNA phosphodiesterase 1 (TDP1): qHTS in cells in absence of CPT; details: DT40 Tdp1-/- hTDP1 cells, no CPT, ATP luminescence, 48 h; activity change, negative = growth inhibition: at 46.2 µM (top of the series); note: nearly all actives have a fitted effect of over 55% in size
Procedure, shortened: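 DT40 Tdp1-/-;hTDP1 cells, no CPT (DMSO vehicle only), 400 cells/well; compounds pin-transferred; ≥48 hr, 37 °C; CellTiter-Glo 30 min RT dark, luminescence read.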
Potency is the fitted concentration of half-maximal effect.

Q: For `O=C(Nc1ccc2c(c1)OCO2)c1cc(-c2cccc(Cl)c2)on1`, which Potency is on record?
A: The Potency was “inactive”.

Q: With `CC1(C)C/C(=C(/C#N)C(N)=O)CCO1` as the compound, how does the Potency read?
A: The Potency was “inactive”.

Q: Which Potency does the source give for `O=S(=O)(O)c1nc2ccccc2n1Cc1ccc(Cl)cc1` here?
A: The Potency was “inactive”.

Q: For `CCOC(=O)C1CCN(C(=O)CC2C(=O)N(Cc3ccccc3)C(C)c3nc4ccccc4n32)CC1` (configuration not stated), which Potency is on record?
A: Its Potency is “inactive”.

Q: Which Potency does the source give for `CCOC(=O)c1cccc(NC(=O)CCc2c(C)nc3ncnn3c2C)c1` here?
A: Its Potency is “inactive”.

Q: For `CCCc1nnc(NC(=O)c2cc(OC)cc(OC)c2)s1`, which Potency is on record?
A: The Potency was “inactive”.

Q: Which Potency does the source give for `CCOC(=O)C1(Cc2cccc(OC)c2)CCN(Cc2csc(C(C)=O)c2)CC1` here?
A: Its Potency is 13 µM (active).

Q: For `C#CCOCCOCCOCCNc1nc(N2CCN(C(=O)[C@H](CCC(=O)O)n3cc(CN)nn3)CC2)nc(N2CCN(C(=O)[C@H](CCC(=O)O)n3cc(CN)nn3)CC2)n1`, which Potency is on record?
A: Its Potency is “inactive”.

Q: Which Potency does the source give for `O=C(NCc1ccccc1Cl)C(=O)NCC1CCCN1S(=O)(=O)c1cccs1` (configuration not stated) here?
A: The Potency was “inactive”.

Q: With `O=C(O)/C=C/C(=O)Nc1ccc(F)cc1F` as the compound, how does the Potency read?
A: Its Potency is “inactive”.

Q: Which Potency does the source give for `NC(=O)CSc1nnc(-c2cccc(S(=O)(=O)N3CCOCC3)c2)o1` here?
A: Its Potency is “inactive”.

Q: With `CC(C)c1ccc(Nc2nnc(SCC(=O)c3nnc(-c4ccccc4)o3)s2)cc1` as the compound, how does the Potency read?
A: Its Potency is 11.6 µM (active).

Q: With `NC(=O)C1(Nc2ccc(-c3ccccc3)cc2)CCCC1` as the compound, how does the Potency read?
A: Its Potency is “inactive”.

Q: With `CCOc1ccc(OCC)c(NC(=O)C(NS(=O)(=O)c2ccc3c(c2)oc(=O)n3C)C(C)C)c1` (configuration not stated) as the compound, how does the Potency read?
A: Its Potency is “inactive”.

Q: For `CCN1CCN(CC(=O)Nc2sc3c(c2C#N)CCC3)CC1`, which Potency is on record?
A: Its Potency is “inactive”.

Q: For `Cc1noc(NS(=O)(=O)c2ccc(N3CC(O)=C(c4ccccc4)C3=N)cc2)c1C`, which Potency is on record?
A: Its Potency is “inactive”.

Q: Which Potency does the source give for `NS(=O)(=O)c1ccc(NC(=O)/C=C/c2ccccc2Cl)cc1` here?
A: Its Potency is “inactive”.

Q: With `O=S(=O)(N1CCCCC1)N1CCNCC1` as the compound, how does the Potency read?
A: Its Potency is “inactive”.

Q: For `c1ccc(CCC2=NCCn3cccc32)cc1`, which Potency is on record?
A: The Potency was “inactive”.

Q: For `CCOCCc1nn2c(=O)cc(CSCC(=O)Nc3cccc(C)c3C)nc2s1`, which Potency is on record?
A: The Potency was “inactive”.

Q: Which Potency does the source give for `CCCS(=O)(=O)NC(=O)C1(C)CCCN(C(=O)c2ccnc(Cl)c2)C1` (configuration not stated) here?
A: Its Potency is “inactive”.

Q: With `Cn1c(S(=O)(=O)O)nc2ccccc21` as the compound, how does the Potency read?
A: Its Potency is “inactive”.

Q: For `CC1CCN(c2ccc([N+](=O)[O-])c(SCCO)c2)CC1`, which Potency is on record?
A: Its Potency is 23.1 µM (active).

Q: With `O=C1c2ccccc2C(c2nc3ccccc3[nH]2)N1c1ccccc1` (configuration not stated) as the compound, how does the Potency read?
A: The Potency was “inactive”.

Q: For `COCCCNC(=O)CCc1nc2cccnc2n1Cc1ccc(OC)cc1`, which Potency is on record?
A: The Potency was “inactive”.

Q: For `O=C1CC(Cc2ccc(Cl)cc2)C(=O)N1c1cc(Cl)ccn1` (configuration not stated), which Potency is on record?
A: The Potency was “inactive”.

Q: For `CCSC1(SCC)N=C(N)C2(C#N)C(c3ccccc3)NC(C)=CC12C#N` (configuration not stated), which Potency is on record?
A: The Potency was “inactive”.

Q: For `COC(=O)c1ccc(CNC(=O)C2CCC(=O)N(Cc3ccccn3)C2)cc1` (configuration not stated), which Potency is on record?
A: The Potency was “inactive”.

Q: Which Potency does the source give for `CC1CCN(CC(=O)Nc2nccs2)CC1` here?
A: Its Potency is “inactive”.

Q: With `CCCNC(=O)C1(C)CCN(C(=O)c2ccccc2OC(F)(F)F)C1` (configuration not stated) as the compound, how does the Potency read?
A: Its Potency is “inactive”.

Q: Which Potency does the source give for `CCCc1cc(C(=O)Nc2ccc(C(=O)OC)cc2)cs1` here?
A: Its Potency is “inactive”.

Q: For `Cn1sc(NC(=O)c2ccccc2)nc1=O`, which Potency is on record?
A: Its Potency is “inactive”.

Q: Which Potency does the source give for `CCCCNC(=O)C1CCC(=O)N1CCc1ccccc1` (configuration not stated) here?
A: Its Potency is “inactive”.

Q: For `COc1ccc(Cc2nnc(SCC(=O)Nc3ccc(C)c(Cl)c3)[nH]c2=O)cc1`, which Potency is on record?
A: Its Potency is “inactive”.

Q: With `O=S(=O)(c1cccc(C(F)(F)F)c1)N1CCN(c2cnccn2)CC1` as the compound, how does the Potency read?
A: The Potency was “inactive”.

Q: For `O=C(CCNC(=O)c1ccc(Cl)cc1)NC1CCCc2ccccc21` (configuration not stated), which Potency is on record?
A: Its Potency is “inactive”.

Q: Which Potency does the source give for `Cc1ccccc1N1CC(C(=O)Nc2ccc3c(c2)OCO3)CC1=O` (configuration not stated) here?
A: Its Potency is “inactive”.

Q: With `COc1ccc(CCNC(=O)c2ccc(-n3c(C)cc4c3CCCC4)cc2)cc1OC` as the compound, how does the Potency read?
A: The Potency was 18.4 µM (active).

Q: With `COc1cccc(NC(=O)Cn2c3ccccc3c3nc4n(c(=O)c32)CCS4)c1` as the compound, how does the Potency read?
A: The Potency was “inactive”.

Q: Which Potency does the source give for `COc1cccc(CNC(=O)CCC(=O)N2CC3CCCN3c3ccccc32)c1` (configuration not stated) here?
A: Its Potency is 16.4 µM (active).

Q: Which Potency does the source give for `CCN(Cc1ccccc1)C(=O)CSc1nc(C)cc2c1C(=O)OC2` here?
A: The Potency was “inactive”.

Q: For `COc1ccccc1NC(=O)[C@H](COCc1ccccc1)NC(=O)OC(C)(C)C`, which Potency is on record?
A: Its Potency is 18.4 µM (active).

Q: For `CCc1ccc(CN(C)C(=O)CCc2nnc(-c3ccc(-c4ccccc4)cc3)o2)nc1`, which Potency is on record?
A: The Potency was 11.6 µM (active).

Q: For `Cn1c(=O)c2[nH]c(NCC3CCCO3)nc2n(-c2ccccc2)c1=O` (configuration not stated), which Potency is on record?
A: Its Potency is “inactive”.

Q: For `O=C1N(c2ccc(Cl)cc2)C(c2ccc(Cl)cc2)N2CCCN12` (configuration not stated), which Potency is on record?
A: The Potency was “inactive”.

Q: Which Potency does the source give for `COc1ccccc1N(CC(=O)N1CCCCC1)S(=O)(=O)c1ccccc1` here?
A: The Potency was “inactive”.

Q: Which Potency does the source give for `CCOC(=O)CSc1nc2sc3c(c2c(=O)[nH]1)CC(C)(C)OC3` here?
A: The Potency was “inactive”.

Q: Which Potency does the source give for `CNc1cncc(-c2cccc(C(=O)N3CCOCC3)c2)n1` here?
A: Its Potency is “inactive”.

Q: Which Potency does the source give for `O=C(Nc1nc2ccc(S(=O)(=O)N3CCCC3)cc2s1)C1CCCO1` (configuration not stated) here?
A: Its Potency is “inactive”.

Q: With `COCOCCn1cc(CN2CCS(=O)(=O)N(Cc3ccc(-c4ccccc4)cc3)C(CC(C)C)C2=O)nn1` (configuration not stated) as the compound, how does the Potency read?
A: Its Potency is 18.4 µM (active).

Q: With `CCCCNC(=O)N1CCCC(N(C)CCc2ccc(OC)c(OC)c2)C1` (configuration not stated) as the compound, how does the Potency read?
A: The Potency was “inactive”.

Q: For `C=CCN1CCN(c2ccncc2S(=O)(=O)N2CCN(C)CC2)CC1`, which Potency is on record?
A: Its Potency is “inactive”.

Q: With `CC(=O)N1CCC2(CCCN(c3ncccn3)C2)CC1` as the compound, how does the Potency read?
A: The Potency was “inactive”.

Q: With `O=C(CSc1nnc(-c2ccncc2)o1)Nc1cccc(Cl)c1` as the compound, how does the Potency read?
A: The Potency was “inactive”.

Q: With `COC(=O)CSc1nccc(-c2cccs2)n1` as the compound, how does the Potency read?
A: The Potency was “inactive”.

Q: For `CS(=O)(=O)N(Cc1nc2sc3c(c2c(=O)[nH]1)CCCC3)C1CCCCC1`, which Potency is on record?
A: The Potency was 23.1 µM (active).

Q: With `O=C(OCC(=O)N1CCCC1)c1ccco1` as the compound, how does the Potency read?
A: Its Potency is “inactive”.

Q: Which Potency does the source give for `COCCn1c(N)c(NCc2ccccc2)c(=O)[nH]c1=O` here?
A: The Potency was “inactive”.

Q: For `O=C(CN1C(=O)S/C(=C\c2ccccc2F)C1=O)NCCCn1ccnc1`, which Potency is on record?
A: Its Potency is “inactive”.

Q: Which Potency does the source give for `CC(C)Cn1c(=O)c2ccccc2n2c(CCC(=O)N3CCN(c4cccc(Cl)c4)CC3)nnc12` here?
A: Its Potency is 7.31 µM (active).

Q: Which Potency does the source give for `C/C=C(\C)C(=O)N1CC2(CC(c3cccc(NC(=O)CCCCC)c3)=NO2)C[C@@H]1C(N)=O` (some centres not stated) here?
A: Its Potency is “inactive”.

Q: With `CCN1CCC2(CCN(Cc3cn[nH]c3-c3ccc(OC)c(F)c3)C2)C1` (configuration not stated) as the compound, how does the Potency read?
A: Its Potency is “inactive”.

Q: With `COc1ccc(-c2nc3scc(CCNS(=O)(=O)c4cc(F)ccc4OC)n3n2)cc1OC` as the compound, how does the Potency read?
A: Its Potency is 20.6 µM (active).

Q: For `COC(=O)C1=C(C(=O)OC)[C@@H]2N(C)c3ccccc3[C@@]23C[C@@H](C(=O)OC)N(C(C)=O)C3=N1`, which Potency is on record?
A: Its Potency is “inactive”.

Q: For `C/C(CC(=O)NCc1ccc(Cl)cc1)=N\NC(=O)COc1ccc(C)cc1Br`, which Potency is on record?
A: Its Potency is 3.26 µM (active).

Q: With `CC(C)(C)c1ccc(SCCc2ccncc2)cc1` as the compound, how does the Potency read?
A: The Potency was 16.4 µM (active).

Q: Which Potency does the source give for `CCOC(=O)CSC1=C(C#N)C(c2sccc2C)CC(=O)N1` (configuration not stated) here?
A: The Potency was 3.55 µM (active).

Q: For `Cc1ccc(/C=C/C(=O)Nc2ccc([N+](=O)[O-])c(NC(=O)/C=C/c3ccc(C)o3)c2)o1`, which Potency is on record?
A: The Potency was 11.6 µM (active).

Q: With `CC12CN3CC(C)(CN(C1)C3c1ccc(Cl)cc1Cl)C2=O` (configuration not stated) as the compound, how does the Potency read?
A: The Potency was “inactive”.

Q: With `Brc1ccc(-c2noc(-c3ccccc3)n2)o1` as the compound, how does the Potency read?
A: Its Potency is “inactive”.

Q: Which Potency does the source give for `COc1ccccc1-c1nc(SC)n[nH]1` here?
A: Its Potency is “inactive”.

Q: For `CN(Cc1nc2ccccc2s1)C(=O)c1ccc(F)cc1`, which Potency is on record?
A: Its Potency is “inactive”.
